# Key:
# Assay in all cases: DAPPL (digital affinity profiling via proximity ligation, sequencing); 10 mM Tris-HCl pH 7.5, 50 mM NaCl, 1 mM DTT, 4% glycerol, room temperature, 30 min; GST-TFs on glutathione beads, 16-mer random dsDNA library, 0.1% formaldehyde crosslink after washing; high values mean tight binding
# Conditions in all cases: protein: recombinant; tags: N-terminal GST; dsDNA, one strand shown
# [1] = biological target: T1, FLI1 (Homo sapiens, UniProt Q01543 1-452)
# T1 sequence: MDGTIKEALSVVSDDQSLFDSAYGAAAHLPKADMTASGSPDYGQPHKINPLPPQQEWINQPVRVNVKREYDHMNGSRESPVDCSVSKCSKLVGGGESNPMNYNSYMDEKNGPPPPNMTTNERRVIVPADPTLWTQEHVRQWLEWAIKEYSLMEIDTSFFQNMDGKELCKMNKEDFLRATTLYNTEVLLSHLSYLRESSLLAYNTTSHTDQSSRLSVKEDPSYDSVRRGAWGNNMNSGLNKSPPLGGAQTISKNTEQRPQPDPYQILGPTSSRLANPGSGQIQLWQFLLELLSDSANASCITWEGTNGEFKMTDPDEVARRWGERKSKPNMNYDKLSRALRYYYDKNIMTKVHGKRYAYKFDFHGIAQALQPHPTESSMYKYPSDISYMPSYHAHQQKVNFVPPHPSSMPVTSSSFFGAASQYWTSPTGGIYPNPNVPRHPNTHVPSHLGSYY
# Summary of the method: (§1)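 Human transcription factors fused to GST were expressed in yeast, captured on glutathione beads, given DNA barcodes and pooled with a GST-only negative control. Pools were incubated with 200 nmole of a 16-mer random double-stranded DNA library in Tris/NaCl/DTT/glycerol buffer at room temperature for 30 min. They were then washed, crosslinked with 0.1% formaldehyde, proximity-ligated (BsaI/T4 ligase, 1 h, 37 °C), PCR-amplified and sequenced on an Illumina NextSeq500. Binding signal is each 6-mer's read frequency for a factor divided by its frequency for the GST control.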
# [2] = biological target: T2, ELK1 (Homo sapiens, UniProt P19419 1-428)
# T2 sequence: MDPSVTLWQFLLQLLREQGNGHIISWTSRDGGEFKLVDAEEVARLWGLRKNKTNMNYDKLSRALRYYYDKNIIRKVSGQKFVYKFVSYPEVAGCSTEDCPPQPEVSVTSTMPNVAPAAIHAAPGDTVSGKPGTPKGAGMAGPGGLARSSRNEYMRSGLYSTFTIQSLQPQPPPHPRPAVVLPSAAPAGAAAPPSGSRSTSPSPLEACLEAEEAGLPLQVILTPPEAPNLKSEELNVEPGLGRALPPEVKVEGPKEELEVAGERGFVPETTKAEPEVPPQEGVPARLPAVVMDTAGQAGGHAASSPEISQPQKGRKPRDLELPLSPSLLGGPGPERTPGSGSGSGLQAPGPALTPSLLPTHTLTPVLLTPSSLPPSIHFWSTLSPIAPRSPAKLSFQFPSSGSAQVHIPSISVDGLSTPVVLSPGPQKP
# Summary of the method: as §1
# [3] = biological target: T3, GABPA (Homo sapiens, UniProt Q06546 1-454)
# T3 sequence: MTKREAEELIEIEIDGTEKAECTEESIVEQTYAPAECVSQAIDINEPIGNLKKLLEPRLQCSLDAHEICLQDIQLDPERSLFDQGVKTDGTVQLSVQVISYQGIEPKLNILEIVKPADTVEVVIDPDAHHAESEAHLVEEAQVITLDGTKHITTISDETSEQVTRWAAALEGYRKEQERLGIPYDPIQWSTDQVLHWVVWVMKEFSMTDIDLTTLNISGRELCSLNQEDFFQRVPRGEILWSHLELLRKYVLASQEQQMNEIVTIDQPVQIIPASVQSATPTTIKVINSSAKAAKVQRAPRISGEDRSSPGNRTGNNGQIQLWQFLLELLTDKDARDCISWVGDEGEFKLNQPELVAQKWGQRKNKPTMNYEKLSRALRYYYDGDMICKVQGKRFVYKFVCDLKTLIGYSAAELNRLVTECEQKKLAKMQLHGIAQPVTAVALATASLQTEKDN
# Summary of the method: as §1
# [4] = biological target: T4, ERG (Homo sapiens, UniProt P11308 1-479)
# T4 sequence: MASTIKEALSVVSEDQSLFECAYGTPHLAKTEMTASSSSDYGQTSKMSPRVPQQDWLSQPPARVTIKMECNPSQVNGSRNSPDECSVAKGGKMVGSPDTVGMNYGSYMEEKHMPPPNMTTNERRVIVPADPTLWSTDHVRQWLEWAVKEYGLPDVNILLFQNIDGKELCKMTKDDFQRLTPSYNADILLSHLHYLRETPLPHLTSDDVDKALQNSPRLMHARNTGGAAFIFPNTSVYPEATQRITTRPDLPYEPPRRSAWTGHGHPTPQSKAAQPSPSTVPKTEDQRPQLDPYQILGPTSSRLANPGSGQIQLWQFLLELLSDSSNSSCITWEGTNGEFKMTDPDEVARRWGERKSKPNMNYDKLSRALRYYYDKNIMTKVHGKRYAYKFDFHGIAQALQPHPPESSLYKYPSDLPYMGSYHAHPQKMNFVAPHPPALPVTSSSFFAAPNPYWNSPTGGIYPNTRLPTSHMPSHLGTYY
# Summary of the method: as §1
# [5] = biological target: ELF1 (Homo sapiens, UniProt P32519 1-619)
# ELF1, sequence (P32519 whole entry): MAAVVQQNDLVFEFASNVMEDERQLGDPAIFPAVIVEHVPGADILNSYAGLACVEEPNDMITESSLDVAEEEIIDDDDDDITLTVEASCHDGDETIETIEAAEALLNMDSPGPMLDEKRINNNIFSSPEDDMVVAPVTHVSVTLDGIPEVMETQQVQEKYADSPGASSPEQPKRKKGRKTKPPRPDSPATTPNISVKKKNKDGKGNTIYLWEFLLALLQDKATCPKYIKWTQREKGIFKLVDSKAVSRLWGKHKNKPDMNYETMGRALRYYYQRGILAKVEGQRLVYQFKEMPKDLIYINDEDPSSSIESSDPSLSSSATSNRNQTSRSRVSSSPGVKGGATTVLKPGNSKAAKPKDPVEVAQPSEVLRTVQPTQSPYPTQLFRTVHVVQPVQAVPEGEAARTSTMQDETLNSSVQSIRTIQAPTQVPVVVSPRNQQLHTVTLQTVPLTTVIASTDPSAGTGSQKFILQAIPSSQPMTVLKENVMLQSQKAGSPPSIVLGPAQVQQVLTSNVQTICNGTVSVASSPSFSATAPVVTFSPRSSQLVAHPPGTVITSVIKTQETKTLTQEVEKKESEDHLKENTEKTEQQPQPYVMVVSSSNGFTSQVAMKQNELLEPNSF
# Summary of the method: as §1
# [6] = biological target: T5, EHF (Homo sapiens, UniProt Q9NZC4 1-300)
# T5 sequence: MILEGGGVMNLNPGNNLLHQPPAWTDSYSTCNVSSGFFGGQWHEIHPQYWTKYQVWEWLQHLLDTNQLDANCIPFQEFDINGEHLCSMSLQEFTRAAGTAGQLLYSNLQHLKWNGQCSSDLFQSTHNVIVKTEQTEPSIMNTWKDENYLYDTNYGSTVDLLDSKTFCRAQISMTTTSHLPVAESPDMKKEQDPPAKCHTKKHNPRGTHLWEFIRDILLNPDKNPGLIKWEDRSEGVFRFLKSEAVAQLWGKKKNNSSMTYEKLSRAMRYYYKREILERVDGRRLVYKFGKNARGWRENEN
# Summary of the method: as §1
# [7] = biological target: SPIB (Homo sapiens, UniProt Q01892 1-262)
# SPIB, sequence (Q01892 whole entry): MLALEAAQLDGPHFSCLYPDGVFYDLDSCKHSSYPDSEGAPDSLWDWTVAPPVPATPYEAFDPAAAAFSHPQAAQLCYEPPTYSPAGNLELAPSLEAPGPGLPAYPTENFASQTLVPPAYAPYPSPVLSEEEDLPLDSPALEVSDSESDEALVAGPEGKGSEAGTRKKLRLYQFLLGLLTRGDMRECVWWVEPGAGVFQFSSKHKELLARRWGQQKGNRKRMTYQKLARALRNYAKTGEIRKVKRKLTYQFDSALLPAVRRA
# Summary of the method: as §1
# [8] = biological target: T6, ELK3 (Homo sapiens, UniProt P41970 1-407)
# T6 sequence: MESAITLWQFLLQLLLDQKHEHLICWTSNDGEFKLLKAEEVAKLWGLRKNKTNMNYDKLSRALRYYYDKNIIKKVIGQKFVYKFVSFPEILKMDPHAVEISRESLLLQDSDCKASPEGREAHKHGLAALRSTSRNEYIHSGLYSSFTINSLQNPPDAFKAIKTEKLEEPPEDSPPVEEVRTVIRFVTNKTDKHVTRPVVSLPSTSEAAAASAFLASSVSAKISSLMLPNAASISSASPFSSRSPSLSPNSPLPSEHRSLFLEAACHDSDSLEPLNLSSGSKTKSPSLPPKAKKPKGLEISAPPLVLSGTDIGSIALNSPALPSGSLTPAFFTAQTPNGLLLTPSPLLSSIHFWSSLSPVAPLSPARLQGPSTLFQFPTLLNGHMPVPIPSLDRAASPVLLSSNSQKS
# Summary of the method: as §1
# [9] = biological target: T7, SPIC (Homo sapiens, UniProt Q8N5J4 1-248)
# T7 sequence: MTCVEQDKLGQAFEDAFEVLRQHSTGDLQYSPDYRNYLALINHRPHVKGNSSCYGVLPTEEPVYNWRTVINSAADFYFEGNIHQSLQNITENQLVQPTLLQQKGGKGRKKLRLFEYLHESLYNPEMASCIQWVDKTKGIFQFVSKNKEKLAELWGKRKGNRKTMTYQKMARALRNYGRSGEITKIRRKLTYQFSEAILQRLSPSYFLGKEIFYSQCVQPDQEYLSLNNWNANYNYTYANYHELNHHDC
# Summary of the method: as §1
# [10] = biological target: ELF4 (Homo sapiens, UniProt Q99607 1-663)
# ELF4, sequence (Q99607 whole entry): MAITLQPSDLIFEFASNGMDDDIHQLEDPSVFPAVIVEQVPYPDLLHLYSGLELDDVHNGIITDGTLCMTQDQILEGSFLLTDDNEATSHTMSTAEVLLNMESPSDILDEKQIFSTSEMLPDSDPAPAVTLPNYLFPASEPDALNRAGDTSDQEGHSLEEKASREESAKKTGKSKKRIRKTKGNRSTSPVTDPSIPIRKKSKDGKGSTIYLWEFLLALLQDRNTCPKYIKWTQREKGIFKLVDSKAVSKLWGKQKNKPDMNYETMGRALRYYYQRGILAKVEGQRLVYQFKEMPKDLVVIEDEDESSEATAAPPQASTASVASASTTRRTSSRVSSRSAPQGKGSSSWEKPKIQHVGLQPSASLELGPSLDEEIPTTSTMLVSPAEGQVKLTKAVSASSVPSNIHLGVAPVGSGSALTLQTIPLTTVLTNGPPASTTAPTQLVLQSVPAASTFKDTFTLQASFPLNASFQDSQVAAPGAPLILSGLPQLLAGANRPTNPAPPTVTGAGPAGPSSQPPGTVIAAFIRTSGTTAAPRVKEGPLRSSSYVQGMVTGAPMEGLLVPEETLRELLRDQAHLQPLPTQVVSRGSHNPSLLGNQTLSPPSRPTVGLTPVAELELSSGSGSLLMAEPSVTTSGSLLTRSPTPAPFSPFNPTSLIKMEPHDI
# Summary of the method: as §1
# [11] = biological target: T8, ELK4 (Homo sapiens, UniProt P28324-2 1-405)
# T8 sequence: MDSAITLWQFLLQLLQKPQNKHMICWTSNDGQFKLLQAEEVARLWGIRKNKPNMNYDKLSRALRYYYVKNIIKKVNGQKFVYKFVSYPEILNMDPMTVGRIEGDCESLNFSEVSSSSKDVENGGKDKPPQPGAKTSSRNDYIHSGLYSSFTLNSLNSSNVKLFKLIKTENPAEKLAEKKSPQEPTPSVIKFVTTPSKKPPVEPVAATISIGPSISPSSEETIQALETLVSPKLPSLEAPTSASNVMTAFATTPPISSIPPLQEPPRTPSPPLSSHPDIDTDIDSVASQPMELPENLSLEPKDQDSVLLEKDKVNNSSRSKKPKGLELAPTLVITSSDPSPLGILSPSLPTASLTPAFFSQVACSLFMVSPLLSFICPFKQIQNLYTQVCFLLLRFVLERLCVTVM
# Summary of the method: as §1
# [12] = biological target: T9, ETV2 (Homo sapiens, UniProt O00321 1-342)
# T9 sequence: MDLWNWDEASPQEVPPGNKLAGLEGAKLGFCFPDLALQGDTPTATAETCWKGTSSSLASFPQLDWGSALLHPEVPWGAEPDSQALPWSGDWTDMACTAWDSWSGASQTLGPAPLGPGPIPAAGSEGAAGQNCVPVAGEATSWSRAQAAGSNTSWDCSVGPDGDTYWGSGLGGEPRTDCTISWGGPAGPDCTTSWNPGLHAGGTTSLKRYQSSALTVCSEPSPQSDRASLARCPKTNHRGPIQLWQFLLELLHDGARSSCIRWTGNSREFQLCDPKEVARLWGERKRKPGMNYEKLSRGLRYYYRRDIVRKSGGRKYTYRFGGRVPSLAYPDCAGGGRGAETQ
# Summary of the method: as §1
# [13] = biological target: T10, ELF3 (Homo sapiens, UniProt P78545 1-371)
# T10 sequence: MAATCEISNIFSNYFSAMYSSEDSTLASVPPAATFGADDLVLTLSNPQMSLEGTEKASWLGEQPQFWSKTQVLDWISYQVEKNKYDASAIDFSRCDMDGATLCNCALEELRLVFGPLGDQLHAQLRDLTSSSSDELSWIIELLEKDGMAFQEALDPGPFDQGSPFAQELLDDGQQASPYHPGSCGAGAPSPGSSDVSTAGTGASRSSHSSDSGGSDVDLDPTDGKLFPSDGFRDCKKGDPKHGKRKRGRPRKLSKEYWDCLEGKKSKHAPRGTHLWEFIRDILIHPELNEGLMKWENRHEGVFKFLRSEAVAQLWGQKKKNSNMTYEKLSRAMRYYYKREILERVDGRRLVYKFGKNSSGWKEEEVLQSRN
# Summary of the method: as §1
# [14] = biological target: ETV1 (Homo sapiens, UniProt P50549 1-477)
# ETV1, sequence (P50549 whole entry): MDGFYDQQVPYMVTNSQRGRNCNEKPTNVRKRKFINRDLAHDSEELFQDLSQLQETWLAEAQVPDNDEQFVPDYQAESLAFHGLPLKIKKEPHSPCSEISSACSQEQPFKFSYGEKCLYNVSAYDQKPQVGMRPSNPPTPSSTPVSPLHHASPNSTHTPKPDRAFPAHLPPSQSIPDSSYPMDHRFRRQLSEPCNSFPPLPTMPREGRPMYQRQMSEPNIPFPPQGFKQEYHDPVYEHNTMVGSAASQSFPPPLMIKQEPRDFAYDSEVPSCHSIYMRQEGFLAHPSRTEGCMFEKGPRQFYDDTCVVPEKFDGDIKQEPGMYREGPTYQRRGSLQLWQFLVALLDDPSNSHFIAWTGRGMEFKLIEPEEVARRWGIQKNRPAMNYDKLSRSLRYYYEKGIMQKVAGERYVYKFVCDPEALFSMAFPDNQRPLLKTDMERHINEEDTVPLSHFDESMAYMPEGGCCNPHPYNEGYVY
# Summary of the method: as §1
# [15] = biological target: T11, ERF (Homo sapiens, UniProt P50548 1-548)
# T11 sequence: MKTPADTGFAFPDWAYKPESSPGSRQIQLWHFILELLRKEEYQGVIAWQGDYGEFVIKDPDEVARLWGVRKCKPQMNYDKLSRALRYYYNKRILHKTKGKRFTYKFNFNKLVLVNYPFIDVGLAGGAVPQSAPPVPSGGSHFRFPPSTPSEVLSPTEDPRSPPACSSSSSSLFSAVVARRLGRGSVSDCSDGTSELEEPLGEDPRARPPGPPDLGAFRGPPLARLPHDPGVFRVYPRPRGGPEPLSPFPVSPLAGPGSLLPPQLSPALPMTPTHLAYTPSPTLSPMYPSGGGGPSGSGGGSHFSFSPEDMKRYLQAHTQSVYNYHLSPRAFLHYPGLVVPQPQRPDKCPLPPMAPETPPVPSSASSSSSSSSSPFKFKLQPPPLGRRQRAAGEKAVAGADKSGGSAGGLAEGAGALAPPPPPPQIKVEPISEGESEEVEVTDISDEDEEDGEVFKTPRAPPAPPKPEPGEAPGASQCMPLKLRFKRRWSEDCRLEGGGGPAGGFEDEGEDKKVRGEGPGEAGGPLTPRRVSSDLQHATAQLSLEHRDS
# Summary of the method: as §1
# [16] = biological target: T12, ETV3L (Homo sapiens, UniProt Q6ZN32 1-361)
# T12 sequence: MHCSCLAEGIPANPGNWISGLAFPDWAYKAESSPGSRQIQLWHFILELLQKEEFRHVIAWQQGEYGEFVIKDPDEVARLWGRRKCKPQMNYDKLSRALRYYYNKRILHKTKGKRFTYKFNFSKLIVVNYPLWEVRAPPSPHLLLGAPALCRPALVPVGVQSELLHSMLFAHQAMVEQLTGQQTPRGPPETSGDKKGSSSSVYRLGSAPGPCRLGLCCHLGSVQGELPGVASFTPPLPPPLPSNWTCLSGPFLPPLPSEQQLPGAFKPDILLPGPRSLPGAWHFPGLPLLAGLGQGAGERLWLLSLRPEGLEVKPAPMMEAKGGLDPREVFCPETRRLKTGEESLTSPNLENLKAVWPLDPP
# Summary of the method: as §1
# [17] = biological target: T13, ETV3 (Homo sapiens, UniProt P41162-2 1-143)
# T13 sequence: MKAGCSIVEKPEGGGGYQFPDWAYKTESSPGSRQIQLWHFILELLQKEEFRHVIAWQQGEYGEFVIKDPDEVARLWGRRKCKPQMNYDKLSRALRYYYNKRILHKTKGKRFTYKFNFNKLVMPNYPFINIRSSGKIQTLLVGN
# Summary of the method: as §1
# [18] = biological target: ETV6 (Homo sapiens, UniProt P41212 1-452)
# ETV6, sequence (P41212 whole entry): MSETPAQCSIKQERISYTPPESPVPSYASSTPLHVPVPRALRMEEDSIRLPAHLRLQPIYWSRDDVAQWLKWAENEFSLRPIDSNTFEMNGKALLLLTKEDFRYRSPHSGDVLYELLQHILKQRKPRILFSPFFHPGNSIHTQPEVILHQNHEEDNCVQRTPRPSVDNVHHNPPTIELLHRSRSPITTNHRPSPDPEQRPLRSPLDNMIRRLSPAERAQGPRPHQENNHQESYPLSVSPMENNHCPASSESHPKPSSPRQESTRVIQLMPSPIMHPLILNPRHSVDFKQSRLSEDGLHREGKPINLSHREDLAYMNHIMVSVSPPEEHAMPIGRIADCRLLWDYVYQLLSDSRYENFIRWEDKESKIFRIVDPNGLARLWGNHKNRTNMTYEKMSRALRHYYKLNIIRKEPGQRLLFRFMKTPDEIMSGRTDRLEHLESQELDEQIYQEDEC
# Summary of the method: as §1
sequence,measurement,setting,value
ATGGGG,binding signal,[1],"1.11 fold enrichment (6-mer frequency, TF over GST control)"
same,binding signal,[2],"1.09 fold enrichment (6-mer frequency, TF over GST control)"
same,binding signal,[3],"1.08 fold enrichment (6-mer frequency, TF over GST control)"
same,binding signal,[4],"1.07 fold enrichment (6-mer frequency, TF over GST control)"
same,binding signal,[5],"1.06 fold enrichment (6-mer frequency, TF over GST control)"
same,binding signal,[6],"1.11 fold enrichment (6-mer frequency, TF over GST control)"
same,binding signal,[7],"1.14 fold enrichment (6-mer frequency, TF over GST control)"
same,binding signal,[8],"1.05 fold enrichment (6-mer frequency, TF over GST control)"
same,binding signal,[9],"1.16 fold enrichment (6-mer frequency, TF over GST control)"
same,binding signal,[10],"1.02 fold enrichment (6-mer frequency, TF over GST control)"
same,binding signal,[11],"1.03 fold enrichment (6-mer frequency, TF over GST control)"
same,binding signal,[12],"1.16 fold enrichment (6-mer frequency, TF over GST control)"
same,binding signal,[13],"1.06 fold enrichment (6-mer frequency, TF over GST control)"
same,binding signal,[14],"1.15 fold enrichment (6-mer frequency, TF over GST control)"
same,binding signal,[15],"1.08 fold enrichment (6-mer frequency, TF over GST control)"
same,binding signal,[16],"1.16 fold enrichment (6-mer frequency, TF over GST control)"
same,binding signal,[17],"1.13 fold enrichment (6-mer frequency, TF over GST control)"
same,binding signal,[18],"1.18 fold enrichment (6-mer frequency, TF over GST control)"

# From PMC7862700, “An all-to-all approach to the identification of sequence-specific readers for epigenetic DNA modifications on cytosine”
